Assay outcomes as filed in PubChem.
In the library only some 20% were active in any assay of this set; here they are far more common.
Pf growth 96h – Primary qHTS for delayed death inhibitors of the malarial parasite plastid, 96 hour incubation. P. falciparum luciferase reporter growth, 96 h. Potency, µM (top dose mostly 28.7 µM), inactives show top-dose activity change, negative = inhibition, actives largely listed as inhibitors. 320,000 tested, 6.9% active; also: potency is read from the fitted curve at half-maximal effect; % is scaled to controls: 0 for no effect and ±100 for the full control effect
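Infected RBCs, 2% Hct / 0.05% parasitemia final; luciferase-reporter P. falciparum; cpd 96 h, 37 C, 5% CO2; luciferase detection reagent; luminescence.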
Cycloheximide cs – Cycloheximide Counterscreen for Small Molecule Inhibitors of Shiga Toxin | 300,000 tested, 12% active | cell reporter, cycloheximide protein synthesis inhibition counterscreen | max response, %; in the data active = max response mostly above about 13%, no sharp cut-off; inactive = mostly below about 14%; also: read at 38.3 µM for the half of the compounds with a filed dose; 0% is about no effect
HCMV antiviral – qHTS Assay for inhibitors of the human cytomegalovirus (HCMV); 410,000 tested, 4.5% active; HFF cells, HCMV-luciferase reporter, 72 h; hits give low values; AID 1259415, 2018; activity change, negative = inhibition, % at 57.5 µM; in the data active = activity change below about -60%; inconclusive = no clear call, values can overlap the other calls; inactive = above about -39%; also: % is scaled to controls: 0 for no effect and ±100 for the full control effect
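Steps: HFFs plated, 16 h 37C; compounds added; HCMV-luciferase added to MOI 1 PFU/cell; 72 h 37C; OneGlo reagent, 5 min room temperature; luminescence read, normalized to controls.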
Shiga toxin inh – A qHTS for Small Molecule Inhibitors of Shiga Toxin | Vero cells, Shiga toxin protein synthesis inhibition reporter | inhibition, % at 38.7 µM | 290,000 tested, 9.2% active; in the data active = inhibition mostly above about 28%, no sharp cut-off; inactive = mostly below about 43%; also: 0% is about no effect
Pf growth 48h – Primary qHTS for delayed death inhibitors of the malarial parasite plastid, 48 hour incubation; P. falciparum luciferase growth in erythrocytes, 48 h; 310,000 tested, 5.9% active; Potency, µM (top dose mostly 28.7 µM), inactives show top-dose activity change, negative = inhibition, usual class: inhibitors; also: potency is read from the fitted curve at half-maximal effect; % is scaled to controls: 0 for no effect and ±100 for the full control effect
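Growth was read as firefly luciferase luminescence after a 48 h, 37 C, 5% CO2 exposure of compounds to reporter-bearing P. falciparum cultures (0.1% parasitemia, 2% hematocrit final) in Albumax-supplemented RPMI 1640.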
* = called active by the depositor; i = inactive; ? = inconclusive; . = no result shown; + = active, no number; [ ] = dose if it differs, or a comment. Unless noted, calls follow the shape of the dose curve; as a rule, active = well fitted inhibition curve with a large enough effect; inconclusive = small, poorly fitted or top-dose-only effect, or another doubt; inactive = no such curve, though single readings can be large or run the other way.

SMILES	Pf growth 96h	Cycloheximide cs	HCMV antiviral	Shiga toxin inh	Pf growth 48h
O=C(Nc1ccc(Cl)cc1)c1ccc(OC2CSC2)cc1	?	18.0*	-6.2	66.0	68.1%
C/C(=N\O)c1c(C)c2ccccc2n1C	2.3%	-3.2	40.9	-20.6	4.8%
Cc1cccc([N+](=O)[O-])c1NC(=O)CN(Cc1ccccc1)Cc1ccccc1	8.28µM*	-1.6	-61.0*	2.4	?
CCOC(=O)c1cccc(NC(=O)CCS(=O)(=O)c2ccc3c(c2)CCN3C(=O)CC)c1	.	.	-6.4	.	.
Cc1cc(C)cc(C(=O)N2CC(=O)Nc3ccc(Br)cc3C2c2ccccc2)c1 (stereo not given)	.	.	-8.7	.	.
Cc1cc(C)cc(NC(=O)c2cc(=O)c3ccccc3o2)c1	?	9.4	-18.2	5.3	3.0%
CCc1cc(=O)oc2cc(OC(C)C(=O)O)c(Cl)cc12 (stereo not given)	8.9%[5.75 µM]	-1.3	40.2	-15.2	7.3%
CCOc1ccc(/C=C2\SC(=S)NC2=O)cc1OC	13.1µM*	14.4*	-3.7	40.8*	-11.4%
CCN(CC)c1ccc(NC(=O)C2COc3ccc(OC)cc3C2)c(C)c1 (stereo not given)	.	.	-79.3*	.	.
CCCOc1ccc(F)cc1-c1cc(C(=O)NC2CCCCC2)[nH]n1	.	.	-13.6	.	.
NC(=O)C1CCN(c2nc(-c3ccc4c(c3)OCCO4)cs2)CC1	?	.	-10.2	.	?
CC(C)Cn1c(=O)c2sccc2n2c(CCCC(=O)NCc3ccccc3Cl)nnc12	.	.	28.6	.	.
COC(=O)NCCOC(=O)N(O)c1ccc(Br)cc1	?	2.5	2.4	-5.7	9.28µM*
COc1cc2c(cc1OC)CN(C(=O)c1ccc(OC)c(S(=O)(=O)N3CCCC3)c1)CC2	?	.	14.2	.	11.7µM*
COc1ccc(S(=O)(=O)N2CCCCC2c2cc(C(=O)Nc3ccccc3)no2)cc1 (stereo not given)	.	.	3.9	.	.
Cc1ccc(S(=O)(=O)N2CCCOC2CNC(=O)C(=O)NCCc2c[nH]c3ccccc23)cc1 (stereo not given)	13.1µM*	73.1*	-63.6*	96.1*	?
Clc1cc2nc3ccccn3c2cc1Cl	80.5%	19.8*	15.2	67.7*	22.0%
CC1=NN(C(N)=S)C(=O)C1N=Nc1ccccc1Cl (stereo not given)	283.1%	18.3*	8.0	.	?
CC(O)CC(=O)NOCc1ccccc1 (stereo not given)	.	.	-18.9	.	.
CCOc1ccccc1N1CCN(CC(=O)NCCc2ccc(S(N)(=O)=O)cc2)CC1	-0.9%	0.6	-31.2	-9.5	?
CC(Sc1nnc2ccccn12)C(=O)N1CCc2ccccc2C1 (stereo not given)	42.4%	19.9*	72.9	58.9	.
N/C(CC(=O)Nc1ccc(F)cc1F)=N\OC(=O)c1cccs1	0.0%	-2.3	54.8	12.5	0.7%
Cc1nc(Cl)c(C(=O)NCCc2ccccc2)c(C)c1[N+](=O)[O-]	-12.0%	0.3	-19.9	17.0	-14.3%
CN(CC(=O)NCc1ccccc1Cl)S(=O)(=O)c1cccs1	8.1%	14.8*	6.2	30.2	-4.5%
Cn1nc([N+](=O)[O-])c(C(C#N)c2nc3ccccc3n2C)c(Cl)c1=O (stereo not given)	4.3%	-2.7	-75.6*	-6.0	-9.3%
SMILES	Pf growth 96h	Cycloheximide cs	HCMV antiviral	Shiga toxin inh	Pf growth 48h
CCOc1ccccc1NC(=O)C(CC(C)C)NS(=O)(=O)c1ccc2c(c1)oc(=O)n2C (stereo not given)	.	.	-1.5	.	.
CC(=O)OC1C(OC(C)=O)N(C(C)=O)C(=O)N1C(C)=O (stereo not given)	9.28µM*	-0.7	-34.9	-7.9	-3.9%
Cc1oc2c(c1C(=O)NCCO)CCCC2	0.0131µM*	-5.8	-2.7	-13.4	.
CC1CN(Cc2ccc(Cl)cc2Cl)CC(C)O1 (stereo not given)	64.8%	23.4	-37.6	46.2*	.
Cc1ccc(/C=N\Nc2cn[nH]c(=O)c2Cl)cc1	.	37.8*	290.5	107.0	94.1%
CCCCc1ccc(NC(=O)Cn2cnc3c(oc4ccccc43)c2=O)cc1	.	.	34.1	.	.
CC(=O)Nc1ccc2sc(C)nc2c1	82.1%	-3.4	-18.7	-3.3	31.6%
O=C(Cn1c(=O)n(Cc2ccc3c(c2)OCO3)c(=O)c2oc3ccccc3c21)Nc1ccc(F)cc1	.	.	37.0	.	.
Nc1nc(Nc2ccccc2)nc(NCc2ccco2)c1[N+](=O)[O-]	?	-1.6	-28.2	0.0	?
COc1cc(C(=O)Nc2ccc(C)cc2C(NCC(=O)NN)c2ccccc2)cc(OC)c1OC (stereo not given)	4.65µM*	1.1	40.3	12.1	4.7%[0.00184 µM]
O=C(CCS(=O)(=O)c1nc(-c2cccs2)cc(C(F)(F)F)n1)Nc1cc(Br)ccc1O	.	-16.0	-99.6*	-15.4	.
Cc1ccc(SCC(=O)O/N=C(\N)c2ccncc2)cc1	-7.5%	37.3*	9.8	41.1	8.4%
CC(C)Oc1ccccc1OC1(C)CCN(Cc2ccc(OC(F)(F)F)cc2)C1 (stereo not given)	.	.	0.6	.	.
COc1ccc(CNC(=O)c2ccc(-c3nc(CSc4ccccc4)c(C)o3)cc2)cc1	.	.	-13.1	.	.
COc1ccc(NC(=S)Nc2ncccc2C)cc1OC	-2.5%	46.4*	-28.3	75.6*	196.2%
C=C(C)CNC(=S)NNC(=O)CCn1c2ccccc2c2ccccc21	?	-3.2	-38.7	-12.2	-21.9%
COc1cccc(-c2cc(C(F)(F)F)nc(NCCc3ccccc3)n2)c1	.	.	20.4	.	.
O=C1c2ccccc2S(=O)(=O)N1CCOc1ccc(F)cc1	80.8%	20.9*	28.1	55.1	34.5%
COC(=O)C(CC(=O)c1ccc(Cl)cc1)c1ccc(C)cc1 (stereo not given)	-23.9%	20.3	21.8	+	?
COc1cc(/C=N/O)ccc1Oc1ccc([N+](=O)[O-])cc1[N+](=O)[O-]	-24.7%	5.3	-38.9	-3.4	14.1%
O=C(Nc1ccccc1[N+](=O)[O-])c1cc(S(=O)(=O)N2CCOCC2)cs1	?	19.3*	?	38.3	-3.5%
COc1cccc(/C=N/c2oc(-c3ccccc3)cc2C#N)c1O	11.9%	23.7*	45.0	0.0	24.7%
CC(C)=CCCC1(C)C=Cc2c(c(C)cc3c2[nH]c2cc(O)ccc23)O1 (stereo not given)	-16.3%	-1.9	-104.4*	33.7	10.4µM*
O=C(NCCn1cccn1)c1ccc(OC2CCN(C(=O)C3CC3)CC2)cc1	29.1%	8.1	44.2	51.1	25.6%
